Calls of active or inactive are those of the source.

The nature of test [1]: optical density shifts of acrAB sulA E. coli – strain DRC41, OD650, 48 h, E. coli filamentation inducer project, primary screen (AID 1152).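 Further: E. coli MC1000 strain DRC41 lacking acrAB efflux pump and sulA.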 The conditions noted are these: higher = more signal, called active from +8 up or from −8 down.
Test [2] is described as follows: probe aLefty1 binding on compound microarray – biochemical, small-molecule microarray, 635/667 nm fluorescence, primary screen (AID 1153).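 Further: score merges spot fluorescence with signal-to-noise ratio from the scanned slide images.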 The conditions noted are these: higher = more signal.
Test [3] in a line: plasmodial surface anion channel blockers, osmotic lysis – cell-based, P. falciparum Indochina, OD700, 1 h, primary screen (AID 1154). The conditions noted are these: P. falciparum Indochina infected RBC osmotic lysis, higher = more signal, called active from +8 up or from −8 down.
Test [4] can be described thus: plasmodial surface anion channel blockers, osmotic lysis – cell-based, P. falciparum Indochina, OD700, 2 h, primary screen (AID 1155).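 Further: lysis reports solute entry through the parasite surface anion channel PSAC.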 Conditions: P. falciparum Indochina infected erythrocytes, higher = more signal, called active from +8 up or from −8 down.
Test [5] is described as follows: changes in parasitized red cell lysis, either direction – P. falciparum Indochina, OD700, 3 h, PSAC antagonist project, primary screen (AID 1156). Conditions: P. falciparum-infected erythrocytes, osmotic lysis, higher = more signal, called active from +8 up or from −8 down.
Test [6] is described as follows: plasmodial surface anion channel blockers, osmotic lysis – cell-based, P. falciparum Indochina, OD700, 18 h, primary screen (AID 1157). The conditions noted are these: P. falciparum Indochina infected erythrocytes, osmotic lysis OD700, 18 h; higher = more signal, called active from +8 up or from −8 down.
The nature of test [7]: S6 kinase pathway phospho-S6 level changes – cell-based, A549, cytoblot, luminescence, serum-stimulated, primary screen (AID 1158).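 Further: serum-stimulated A549 lung adenocarcinoma cells; signal is phosphorylated S6 detected by cytoblot immunostaining with HRP secondary.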 The conditions noted are these: 5 h, higher = more signal.
Test [8] deals with NADPH oxidase 2 (Homo sapiens) (UniProt P04839). The test is described as follows: compounds shifting NOX2 Amplex Red fluorescence – cell-based, HEK293-NOX2, PMA-stimulated, NOX inhibitor project, primary screen (AID 1159). Further: test concentration not given here. The conditions noted are these: 45 min, higher = more signal, called active from +8 up or from −8 down.
Sequence of NADPH oxidase 2 (Homo sapiens) (P04839 whole entry, looked up): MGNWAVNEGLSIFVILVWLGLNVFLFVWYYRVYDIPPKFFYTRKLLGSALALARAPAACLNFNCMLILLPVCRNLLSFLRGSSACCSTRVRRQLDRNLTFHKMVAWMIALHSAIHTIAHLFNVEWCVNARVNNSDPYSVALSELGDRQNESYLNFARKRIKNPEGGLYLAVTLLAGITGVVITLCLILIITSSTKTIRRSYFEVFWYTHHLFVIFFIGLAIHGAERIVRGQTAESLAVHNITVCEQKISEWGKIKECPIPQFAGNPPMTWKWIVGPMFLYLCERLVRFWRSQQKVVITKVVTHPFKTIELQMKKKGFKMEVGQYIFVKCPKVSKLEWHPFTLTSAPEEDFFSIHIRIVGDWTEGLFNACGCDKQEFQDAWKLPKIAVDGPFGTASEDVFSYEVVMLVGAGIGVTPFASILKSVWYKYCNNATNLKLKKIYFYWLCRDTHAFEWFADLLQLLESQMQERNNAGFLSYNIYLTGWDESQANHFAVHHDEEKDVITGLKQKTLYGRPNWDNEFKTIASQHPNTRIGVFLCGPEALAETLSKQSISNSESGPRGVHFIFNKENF
The target in test [9] is NADPH oxidase 4 (Homo sapiens) (UniProt Q9NPH5). The test is described as follows: compounds shifting NOX4 Amplex Red fluorescence – cell-based, HEK293-NOX4, tetracycline-induced, NOX inhibitor project, primary screen (AID 1160). Conditions: HEK293-NOX4, Amplex Red H2O2 fluorescence, 45 min; higher = more signal, called active from +8 up or from −8 down.
Sequence of NADPH oxidase 4 (Homo sapiens) (Q9NPH5 whole entry, looked up): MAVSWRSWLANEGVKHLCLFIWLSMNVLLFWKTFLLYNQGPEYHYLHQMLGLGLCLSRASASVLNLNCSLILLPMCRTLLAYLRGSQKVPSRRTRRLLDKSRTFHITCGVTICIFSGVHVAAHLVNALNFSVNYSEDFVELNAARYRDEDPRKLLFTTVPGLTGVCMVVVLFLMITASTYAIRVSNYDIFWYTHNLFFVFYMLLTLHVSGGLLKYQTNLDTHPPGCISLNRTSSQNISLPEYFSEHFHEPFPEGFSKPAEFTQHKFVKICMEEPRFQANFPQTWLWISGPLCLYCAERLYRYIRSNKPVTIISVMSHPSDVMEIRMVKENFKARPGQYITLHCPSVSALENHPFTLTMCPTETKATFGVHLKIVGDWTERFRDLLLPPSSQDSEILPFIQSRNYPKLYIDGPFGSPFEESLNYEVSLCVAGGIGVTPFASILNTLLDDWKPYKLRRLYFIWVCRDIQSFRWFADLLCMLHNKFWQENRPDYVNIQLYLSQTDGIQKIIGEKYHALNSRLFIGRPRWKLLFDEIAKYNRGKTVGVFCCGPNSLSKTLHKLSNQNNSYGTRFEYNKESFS
The target in test [10] is NADPH oxidase 5 (Homo sapiens) (UniProt Q96PH1). The test is described as follows: compounds shifting NOX5 Amplex Red fluorescence – cell-based, HEK293-NOX5, NOX inhibitor project, primary screen (AID 1161). The conditions noted are these: HEK293-NOX5, ionomycin, 45 min, higher = more signal.
Sequence of NADPH oxidase 5 (Homo sapiens) (Q96PH1 whole entry, looked up): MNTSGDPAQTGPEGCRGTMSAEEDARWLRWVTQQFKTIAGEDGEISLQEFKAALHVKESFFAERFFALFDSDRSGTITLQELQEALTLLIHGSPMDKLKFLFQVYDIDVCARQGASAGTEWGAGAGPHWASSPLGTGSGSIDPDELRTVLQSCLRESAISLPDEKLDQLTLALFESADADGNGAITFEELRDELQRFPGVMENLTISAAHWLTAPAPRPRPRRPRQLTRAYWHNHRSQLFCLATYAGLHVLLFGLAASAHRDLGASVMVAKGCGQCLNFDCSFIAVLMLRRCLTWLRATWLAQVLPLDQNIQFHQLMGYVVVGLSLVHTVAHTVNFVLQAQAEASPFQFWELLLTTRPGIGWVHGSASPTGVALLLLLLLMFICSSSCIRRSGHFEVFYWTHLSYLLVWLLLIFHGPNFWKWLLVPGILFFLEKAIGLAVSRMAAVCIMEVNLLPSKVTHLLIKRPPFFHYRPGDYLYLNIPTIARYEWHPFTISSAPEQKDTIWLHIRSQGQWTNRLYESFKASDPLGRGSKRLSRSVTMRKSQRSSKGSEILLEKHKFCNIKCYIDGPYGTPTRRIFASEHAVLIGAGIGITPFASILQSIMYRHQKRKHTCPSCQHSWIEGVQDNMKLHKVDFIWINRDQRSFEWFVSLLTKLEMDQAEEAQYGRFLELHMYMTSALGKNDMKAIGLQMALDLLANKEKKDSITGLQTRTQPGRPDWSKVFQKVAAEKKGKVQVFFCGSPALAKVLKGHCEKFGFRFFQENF
Test [11] can be described thus: compound effects on lung adenocarcinoma cell viability – A549, calcein-AM fluorescence, 48 h, basal, profiling panel (AID 1162). Further: test concentration not given here. Conditions: higher = more signal.
A short description of test [12]: compound effects on differentiated 3T3-L1 adipocyte viability – cell-based, 3T3-L1 adipocytes, calcein-AM fluorescence, 48 h, basal, profiling panel (AID 1163). Further: test concentration not given here. The conditions noted are these: 3T3-L1 adipocytes viability, higher = more signal.
Test [13] in a line: compound effects on hepatocellular carcinoma cell viability – HepG2, calcein-AM fluorescence, 48 h, basal, profiling panel (AID 1164). Further: test concentration not given here. Conditions: higher = more signal.
Test [14] can be described thus: compound effects on multiple myeloma cell viability – MM1S, calcein-AM fluorescence, 48 h, basal, profiling panel (AID 1165). Further: test concentration not given here. The conditions noted are these: higher = more signal.
Test [15] can be described thus: calcein-AM signal in unstimulated myeloma cells – cell-based, calcein-AM fluorescence, 48 h, PK04 Diversity Set, profiling panel (AID 1166).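 Further: cells grown under basal conditions without added stimulus; test concentration not given here.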 The conditions noted are these: RPMI8226 myeloma viability, higher = more signal.
A short description of test [16]: JC-1 mitochondrial signal, unstimulated HepG2 cells – cell-based, JC-1 fluorescence, 24 h, 100 nL compound, profiling panel (AID 1167). Further: test concentration not given here. The conditions noted are these: HepG2 mitochondrial potential, higher = more signal.
Test [17] in a line: JC-1 mitochondrial signal, unstimulated adipocytes – cell-based, JC-1 fluorescence, 3T3-L1 adipocytes, 24 h, 100 nL compound, profiling panel (AID 1168). Further: test concentration not given here. Conditions: JC-1 mitochondrial fluorescence, higher = more signal, called active from +8 up or from −8 down.
A short description of test [18]: JC-1 mitochondrial signal, unstimulated myeloma cells – cell-based, JC-1 fluorescence, RPMI8226, 24 h, 100 nL compound, profiling panel (AID 1169). Further: test concentration not given here. The conditions noted are these: JC-1 mitochondrial potential fluorescence, higher = more signal.
The nature of test [19]: JC-1 mitochondrial signal, unstimulated MM1S myeloma – cell-based, JC-1 fluorescence, 24 h, 100 nL compound, profiling panel (AID 1170). Further: test concentration not given here. The conditions noted are these: MM1S mitochondrial potential, higher = more signal.
Test [20] can be described thus: resazurin metabolic signal in A549 cells – cell-based, resazurin fluorescence, 24 h, PK04 Diversity Set, profiling panel (AID 1171). Further: test concentration not given here. The conditions noted are these: A549 viability, higher = more signal, called active from +8 up or from −8 down. (The colour change of resazurin is a common sign of viable cells or microbes.)

Turning to `CC(C)[C@@H](OCc1ccccc1)[C@H](C)C=NOC[C@@H](O)COCc1ccco1`, the z-score in [1] was 0.776 (inactive); in test [3], 0.726 (inactive); in test [4], -0.332 (inactive); in [5], -0.302 (inactive); in test [6], -0.0498 (inactive); in test [7] it was 0.0388. For the same molecule, the z-score in test [8] was -0.0623 (inactive); in test [9], 0.402 (inactive); in test [10], -0.548; in test [11], -0.695; in test [12], 0.0863; in test [13], -0.893. Also, the z-score in test [14] is -1.05; in [15], -1.09; in [16], -1.83; in test [17], -1.25 (inactive); in test [18], -0.298; in test [19], -0.368. Further, the z-score in [20] is -0.185 (inactive). For the same molecule, the composite z-score in [2] was -0.866.

With `CC(C)=CCCC(C)=CCON=C1C[C@@H](O)[C@@H](O)[C@@H]2[C@@H]3C(=O)N(c4ccc(F)cc4F)C(=O)[C@@H]3CC[C@H]12`, the z-score in [1] is -0.061 (inactive); in [3], 13.7 (active); in [4], 0.545 (inactive); in test [5], 2.8 (inactive); in [6], -0.87 (inactive); in [7], -0.0997. The z-score in test [8] is -0.0501 (inactive); in [9] it was -1.83 (inactive); in [10], -4.58; in test [11] it was -1.39; in test [12], 0.719; in test [13] it was 0.0201. The z-score in test [14] was -3.06; in test [15] it was 0.579; in test [16], -2.26; in [17], 0.866 (inactive); in [18], -0.786; in test [19], -1.55. In [20], the z-score is 0.619 (inactive). Also, in test [2], the composite z-score came out at 0.173.

Consider `CCOC(=O)[C@H](CC(C)C)NC(=O)CCC1CC(OC(=O)NCCc2ccc(F)cc2)CC2(CCCC(COC(=O)NCC(c3ccccc3)c3ccccc3)O2)O1` (stereo not given in full), for which the z-score was -1.18 (inactive) in test [1]; 4 (inactive) in test [3]; -0.523 (inactive) in test [4]; 0.784 (inactive) in test [5]; -0.316 (inactive) in test [6]; 0.0441 in test [7]. The z-score was 1.47 (inactive) in test [8]; 1.88 (inactive) in [9]; 1.52 in [10]; 0.0775 in test [11]; 0.0775 in test [12]; -0.912 in test [13]. Moreover, the z-score is -0.325 in test [14]; 0.497 in test [15]; -0.898 in test [16]; -0.516 (inactive) in test [17]; 0.872 in [18]; -0.019 in test [19]. Also, in test [20], the z-score is 0.171 (inactive). The composite z-score in test [2] was -0.147.

Consider `C=CC[C@@H]1C=C[C@H](ON=C(C)CCN2CCc3nc(-c4ccccc4)c(-c4ccccc4)cc3C2)[C@@H](CO)O1`, for which the z-score in test [1] was 0.418 (inactive); in [3], 4.53 (inactive); in [4], 0.809 (inactive); in [5], 0.85 (inactive); in test [6], 0.538 (inactive); in [7] it was -0.0288. In addition, the z-score in test [8] was -2.79 (inactive); in test [9] it was -0.835 (inactive); in [10], -2.75; in test [11] it was 2.2; in [12], 0.114; in test [13], 2.31. Also, the z-score in [14] is -2.36; in [15] it was -0.141; in [16] it was 3.86; in test [17], -1.91 (inactive); in [18], 0.518; in test [19], -1.17. Further, the z-score in test [20] is 0.548 (inactive). For the same molecule, in test [2], the composite z-score was determined as 0.0446.

On to `CC(CCN1CCCCc2nc(C)c(C)cc21)=NOC[C@@H](O)COCc1ccco1`, for which the z-score is 0.721 (inactive) in [1]; 1.56 (inactive) in test [3]; 0.279 (inactive) in [4]; 0.876 (inactive) in [5]; 0.343 (inactive) in [6]; 0.327 in test [7]. In addition, the z-score was -1.07 (inactive) in test [8]; -0.199 (inactive) in test [9]; -0.153 in [10]; 0.224 in test [11]; 0.0279 in test [12]; -0.437 in test [13]. Moreover, the z-score in test [14] was 0.0805; in test [15] it was -1.05; in test [16], -1.43; in [17] it was -1.47 (inactive); in test [18], 0.854; in test [19], -0.797. Further, in [20], the z-score was -0.701 (inactive). The composite z-score in [2] is -0.0559.

Values taken from PubChem BioAssay.
